Compounds with a hit are over-represented: about 2.4% of the library has one in this group of screens.
POLH inh – inhibitors of human DNA polymerase eta; Potency, µM (series often up to 114 µM), for the others: top-dose activity change, negative = inhibition, actives largely listed as inhibitors; recombinant Pol eta, fluorescent DNA replication assay; Q9Y253; 1.2% of 390,000 active; also: % is scaled to controls: 0 for no effect and ±100 for the full control effect
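Fluorescent replication assay: 50 nM final substrate added after a 15 min room-temperature compound preincubation with 10 nM enzyme. Signal taken at 0 min and again at 10 min.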
TDP1 inh – blocks human tyrosyl-DNA phosphodiesterase 1; 0.28% of 350,000 active; Potency, µM (doses to about 130 µM), for the others: at the highest dose activity change, negative = inhibition, actives largely listed as inhibitors; Q9NUW8; recombinant TDP1, AlphaScreen DNA substrate cleavage; AID 485290; also: % is scaled to controls: 0 for no effect and ±100 for the full control effect; nearly all actives have a fitted effect of over 40% in size
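Steps: enzyme plus compound, 15 min RT; add biotin/phosphotyrosine-FITC oligonucleotide (15 nM final), react 5 min; add donor/acceptor beads (10 ug/ml final), 10 min; read AlphaScreen. Tdp1 at 1 nM final.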
POLK inh – inhibitors of human DNA polymerase kappa; Q9UBT6; purified Pol kappa, fluorescent DNA synthesis assay, 10 min; Potency, µM (titrated, usually from 107 µM), for inactives: at the highest dose activity, negative = inhibition, usual class: inhibitors; 0.53% of 400,000 active; also: % is scaled to controls: 0 for no effect and ±100 for the full control effect
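Inhibition of 10 nM Pol kappa is measured by a fluorescent read-out at 0 and 10 min following addition of 50 nM substrate (final), with a 15-min room-temperature compound preincubation.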
Pol beta inh – inhibitors of human DNA polymerase beta. P06746. Pol beta primer extension/strand displacement, fluorescence kinetic. Potency, µM (doses to about 114 µM), without a hit: top-dose activity change, negative = inhibition, hits mostly inhibitors. 1.3% of 340,000 active. AID 485314; also: % is scaled to controls: 0 for no effect and ±100 for the full control effect
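Kinetic readout of DNA synthesis with strand displacement by Pol beta. Compound and 10 nM enzyme sit 15 min at room temperature; 50 nM substrate starts the reaction, read immediately and at 10 min.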
Pol iota inh – inhibitors of human DNA polymerase iota | Q9UNA4 | Pol iota fluorescent replication assay, 10 min | Potency, µM (highest dose often 115 µM), for inactives: top-dose activity, negative = inhibition, most hits filed as inhibitors | 1% of 390,000 active
Target sequence (Q9UNA4 whole entry, looked up): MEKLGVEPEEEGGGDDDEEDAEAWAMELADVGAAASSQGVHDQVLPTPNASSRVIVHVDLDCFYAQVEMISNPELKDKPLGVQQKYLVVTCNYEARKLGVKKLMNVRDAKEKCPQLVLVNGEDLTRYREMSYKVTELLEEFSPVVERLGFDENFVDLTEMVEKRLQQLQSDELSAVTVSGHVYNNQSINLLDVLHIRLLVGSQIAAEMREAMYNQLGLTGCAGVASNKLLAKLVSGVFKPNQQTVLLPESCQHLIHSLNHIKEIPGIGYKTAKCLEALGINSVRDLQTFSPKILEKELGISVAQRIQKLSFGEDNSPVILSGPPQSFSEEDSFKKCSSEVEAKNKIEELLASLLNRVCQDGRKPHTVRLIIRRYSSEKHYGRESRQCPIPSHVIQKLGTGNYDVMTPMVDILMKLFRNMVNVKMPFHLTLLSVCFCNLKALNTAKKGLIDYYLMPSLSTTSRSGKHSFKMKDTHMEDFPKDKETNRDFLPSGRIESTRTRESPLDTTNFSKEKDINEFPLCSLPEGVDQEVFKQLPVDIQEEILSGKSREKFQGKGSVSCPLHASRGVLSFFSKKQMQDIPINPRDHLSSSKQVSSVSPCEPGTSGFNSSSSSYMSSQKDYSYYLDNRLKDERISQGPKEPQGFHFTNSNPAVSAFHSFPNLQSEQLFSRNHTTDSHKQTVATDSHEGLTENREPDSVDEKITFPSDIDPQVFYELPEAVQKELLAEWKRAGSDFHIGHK
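Pol iota at 10 nM preincubated 15 min with compounds at room temperature; reaction started with fluorescent substrate, 50 nM final. Fluorescence read kinetically at 0 and 10 min; buffer-only wells as negative control.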
FEN1 inh – inhibitors of human flap endonuclease 1 | P39748 | Recombinant FEN1 flap cleavage, fluorescence, 15 min | Potency, µM (titrated, usually from 114 µM), for the others: at the top dose activity change, negative = inhibition, most hits filed as inhibitors | 0.35% of 390,000 active | AID 588795; also: % is scaled to controls: 0 for no effect and ±100 for the full control effect; nearly all actives have a fitted effect of over 65% in size
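Reaction started by adding substrate (50 nM final) to 10 nM enzyme after 15 min room-temperature compound preincubation. Reads at 0 and 15 min, with data normalized and fitted to a four-parameter Hill equation.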
PGK validate – TbPGK inhibition, hit validation. TbPGK coupled GAPDH assay, Kinase-Glo luminescence. AID 686980. 79% of 500 active. shares compounds with POLK inh. Potency, µM (titrated, usually from 57.5 µM), without a hit: at the highest dose activity change, negative = inhibition, actives largely listed as inhibitors; also: % is scaled to controls: 0 for no effect and ±100 for the full control effect; nearly all actives have a fitted effect of over 65% in size
POLI cherry-pick – Confirm cherry-picked inhibitors of human polymerase iota | shares compounds with POLK inh | Pol iota primer extension, TAMRA/BHQ fluorescence | Potency, µM, most hits filed as inhibitors | 77% of 1,500 active | AID 720496
Active calls of the source: *; [ ] = another dose, or the depositor's remark. Calls follow the shape of the dose curve; as a rule, active = well fitted curve in the direction sought with a large enough effect; inconclusive = small, poorly fitted or top-dose-only effect, or another doubt; inactive = no such curve, though single readings can be large; an effect the other way counts as inactive or inconclusive. Potency is read from the fitted curve at half-maximal effect.

For Cc1c(P(=S)(c2ccccc2)c2ccccc2)c2ccccc2n1C/C=C/c1ccccc1 the results were TDP1 inh 0%.
Screening C/C=C\C=C/C(=O)Nc1cccc(C2=NOC3(C2)C[C@H](C(N)=O)N(C(=O)c2ccc(OC)cc2)C3)c1 (stereo not given in full) returned POLH inh 20µM*, TDP1 inh 4%, POLK inh inconclusive, Pol beta inh -1%, Pol iota inh 25µM*, FEN1 inh 5% and POLI cherry-pick inconclusive.
For Cc1ccc(-c2nc(-c3ccccn3)no2)cc1 the results were POLH inh -7%, TDP1 inh 4%, POLK inh -6%, Pol beta inh 10%, Pol iota inh 7%, FEN1 inh -8% and PGK validate 15µM*.
For O=C(NCc1ccc(F)cc1)n1cc(P(=S)(c2ccccc2)c2ccccc2)c2ccccc21 the results were TDP1 inh 0%.
Screening O=C(CSc1nc(Nc2ccc(F)cc2)c2ccccc2n1)c1ccc(F)cc1 returned POLH inh -23%, TDP1 inh 2%, POLK inh -2%[60.1 µM], Pol beta inh 4%, Pol iota inh 22% and FEN1 inh 2%.
Screening Cc1ccccc1Nc1nn2c(=O)c3ccc(C(=O)NCC(C)c4ccccc4)cc3nc2s1 (stereo not given) returned POLH inh -9%, TDP1 inh 8%, POLK inh -18%, Pol beta inh 1%, Pol iota inh 20% and FEN1 inh -12%.
CCCC[C@@H]1C[C@H]1C(NC(=O)c1cccs1)c1ccc(Cl)cc1 (stereo not given in full) was read as TDP1 inh -3%.
`O=C(N/N=C/c1ccc(Cl)c([N+](=O)[O-])c1)c1ccc2c(c1)OCCO2` gave POLH inh inconclusive, POLK inh -10%, Pol iota inh -24%, FEN1 inh inconclusive and POLI cherry-pick 75*.
O=C(/C=C/c1ccc([N+](=O)[O-])cc1)Oc1ccc(/C=N/NC(=O)c2ccncc2)cc1 was read as POLH inh inconclusive, TDP1 inh 0%, POLK inh 22µM*, Pol beta inh -2%, Pol iota inh 79µM*, FEN1 inh inconclusive and POLI cherry-pick inconclusive.
`Cc1ccc(Cl)cc1-n1c(=O)c2sc3ccccc3c2n(CC(=O)NC2CCCC2)c1=O` gave POLH inh -21%, TDP1 inh 4%, POLK inh 2%, Pol beta inh 3%, Pol iota inh 33% and FEN1 inh -3%.
O=C(O)c1ccccc1OP(=O)(O)O was read as TDP1 inh 9%[56.1 µM] and POLK inh -9%[12 µM].
For COc1ccc(Nc2cc(C(=O)NCc3ccco3)c3ccccc3n2)c(OC)c1 the results were POLH inh -16%, TDP1 inh 7%, POLK inh -14%, Pol beta inh 36%, Pol iota inh 24% and FEN1 inh -13%.
`O=C(O)c1ccc(N/N=C/c2cc3c(cc2[N+](=O)[O-])OCO3)cc1` gave POLH inh inconclusive, POLK inh -14%, Pol beta inh -13%, Pol iota inh -5% and FEN1 inh inconclusive.
Screening O=c1[nH]nc(-c2ccccc2)cc1-c1ccccc1 returned POLH inh -13%, POLK inh -13%, Pol iota inh 35% and FEN1 inh -6%.
CCCSc1ccc2nc(-c3ccccc3)cn2c1 was read as POLH inh -12%, TDP1 inh 3%, POLK inh -28%, Pol beta inh 0%, Pol iota inh -12%, FEN1 inh -22% and PGK validate 18µM*.
O=C(O)C1OC(Oc2c(-c3ccc(O)c(O)c3)oc3cc(O)cc(O)c3c2=O)C(O)C(O)C1O (stereo not given) was read as POLH inh 6.3µM*, TDP1 inh -14%, POLK inh 14µM*, Pol beta inh 8.9µM*, Pol iota inh 22µM*, FEN1 inh 11µM* and PGK validate 10µM*.
`c1ccc(CNCc2nnc(-c3cc4ccccc4[nH]3)s2)cc1` gave TDP1 inh 0%.
COc1cccc(C(=O)O/N=C(\N)c2ccccn2)c1 was read as POLH inh -1%, POLK inh -6%, Pol beta inh 16%, Pol iota inh -10%, FEN1 inh -2% and PGK validate 15µM*.
`Cc1ccc(S(=O)(=O)N2CCN(C(=O)c3ccco3)CC2)c(C)c1` gave POLH inh -7%, POLK inh 1%, Pol beta inh 17%, Pol iota inh -8% and FEN1 inh -11%.
`CC(C)(C)C1CCc2c(sc(NC(=O)CCC(=O)O)c2C(=O)Nc2ccccc2C(F)(F)F)C1` (stereo not given) gave POLH inh inconclusive, POLK inh -25%, Pol beta inh inconclusive, Pol iota inh inconclusive, FEN1 inh inconclusive and POLI cherry-pick inconclusive.
For Cc1ccc(S(=O)(=O)c2c(N)n(CCCN(C)C)c3nc4ccccc4nc23)cc1 the results were POLH inh -14%, TDP1 inh 4%, POLK inh -7%, Pol beta inh 0%, Pol iota inh -3% and FEN1 inh 11%.
COc1ccccc1CCNC(=O)c1cc(-c2ccncc2)nc2ccc(Br)cc12 was read as POLH inh 45µM*, TDP1 inh -1%, POLK inh -26%, Pol beta inh -14%, Pol iota inh 42%, FEN1 inh -20% and POLI cherry-pick inconclusive.
For CCN1C(=O)[C@H]2[C@H]3[C@H](O)[C@H](O)C/C(=N/OC/C=C(\C)CCC=C(C)C)[C@H]3CC[C@@H]2C1=O the results were TDP1 inh 8%[21 µM].

Screening data: PubChem, National Center for Advancing Translational Sciences (NCATS)
